Screening results: PubChem BioAssay, National Center for Advancing Translational Sciences (NCATS)
In the library only some 12% were active in any assay of this set; here they are far more common.
Sfp PPTase inh – inhibitors of Bacillus subtilis Sfp phosphopantetheinyl transferase; Biochemical Sfp PPTase activity, qHTS; Potency, µM, for inactives: largest response in the series, negative = inhibition, actives largely listed as inhibitors; 3.5% of 310,000 active; AID 1490;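 also: the enzyme is Sfp with the accession as filed and its product quenches rhodamine fluorescence; 0% = enzyme reaction without inhibitor and -100% = no enzyme wells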
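Fluorescence-quenching assay: 15 nM Sfp-PPTase preincubated 15 min at room temperature with compound, then 5 uM rhodamine-CoA and 12.5 uM BHQ-2-labelled YbbR peptide added. Fluorescence (ex 525/em 598 nm) read at start and after 30 min; difference gives rate.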
G9a inh – inhibitors of human histone lysine methyltransferase G9a | Q96KQ7 | G9a H3K9 monomethylation, AlphaScreen, 2 h | Potency, µM (top dose mostly 102 µM), without a hit: at the top dose activity, negative = inhibition, actives largely listed as inhibitors | 8.8% of 350,000 active; also: % is scaled to controls: 0 for no effect and ±100 for the full control effect; nearly all actives have a fitted effect of over 75% in size
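Chemiluminescent proximity detection of H3K9 monomethylation, read after 10 min bead incubation in the dark. Reaction: 20 nM G9a, 500 nM biotin-H3K9 peptide, 20 uM SAM cofactor, 2 h, room temperature, following 15 min enzyme-compound preincubation.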
L3MBTL1 inh-1 – inhibitors of human L3MBTL1; AlphaScreen L3MBTL1–H3K9me1 peptide binding; 0.66% of 230,000 active; Q9Y468; Potency, µM (titrated, usually from 57.1 µM), for inactives: top-dose activity, negative = inhibition, most hits filed as inhibitors; AID 485360; also: % is scaled to controls: 0 for no effect and ±100 for the full control effect; nearly all actives have a fitted effect of over 60% in size
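L3MBTL1 50 nM + b-AHA-H3(1-15)K9me1 75 nM, 30 min RT; compound added, 30 min RT; streptavidin donor/Ni-chelate acceptor beads 10 ug/mL each final, 30 min RT dark; AlphaScreen read.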
JMJD2A Tudor inh – JMJD2A Tudor domain (human) inhibition; AlphaScreen JMJD2A-Tudor / H3K4me3 peptide binding; Potency, µM (doses to about 114 µM), without a hit: at the top dose activity change, negative = inhibition, usual class: inhibitors; 4.4% of 390,000 active; AID 504339; also: % is scaled to controls: 0 for no effect and ±100 for the full control effect; nearly all actives have a fitted effect of over 50% in size
HP1b binding inh – HP1-beta chromodomain-methylated histone interaction inhibition; P83916; AlphaScreen HP1-beta / biotin-H3K9me3 peptide binding; Potency, µM (highest dose often 114 µM), inactives show at the top dose activity change, negative = inhibition, actives largely listed as inhibitors; 0.56% of 390,000 active; also: nearly all actives have a fitted effect of over 70% in size
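HP1-beta protein (50 nM final) preincubated 30 min at room temperature with biotinylated H3(1-18)K9me3 peptide (50 nM) in PBS pH 7.4, 0.01% Tween-20, then compound added for 30 min. AlphaScreen streptavidin donor/nickel chelate acceptor beads (10 ug/mL final), 30 min dark, luminescence read.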
BAZ2B inh – blocks human BAZ2B; Q9UIF8; AlphaScreen BAZ2B-H3K14Ac peptide displacement; Potency, µM (highest dose often 114 µM), inactives show top-dose activity change, negative = inhibition, hits mostly inhibitors; 4.4% of 360,000 active; AID 504333; also: % is scaled to controls: 0 for no effect and ±100 for the full control effect; nearly all actives have a fitted effect of over 60% in size
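BAZ2B 50 nM plus b-H3(5-23)K14Ac 50 nM, PBS pH 7.4/0.01% Tween-20, 30 min RT; compound added (max 110 uM), 30 min RT; streptavidin donor/Ni-chelate acceptor beads 10 ug/mL final, 20 min dark; AlphaScreen read.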
L3MBTL1 inh-2 – validation of human L3MBTL1 methyl-lysine binding inhibitors; shares compounds with L3MBTL1 inh-1; L3MBTL1 methyl-lysine binding inhibition, biochemical qHTS; Potency, µM, usual class: inhibitors; 91% of 500 active; AID 540279; also: nearly all actives have a fitted effect of over 70% in size
AlphaScreen ctr2 – interferes with AlphaScreen signal in L3MBTL1 counterscreen; AlphaScreen counterscreen, signal inhibition; shares compounds with L3MBTL1 inh-1; Potency, µM (doses to about 57.1 µM), without a hit: at the top dose activity change, negative = inhibition, actives largely listed as inhibitors; 500 tested, under 10 active; AID 602224; also: 0% is about no effect
Numbers without * were called inactive; ? = inconclusive; . = no result given; [ ] = dose if it differs, or a comment. Calls follow the shape of the dose curve; as a rule, active = well fitted curve in the direction sought with a large enough effect; inconclusive = small, poorly fitted or top-dose-only effect, or another doubt; inactive = no such curve, though single readings can be large; an effect the other way counts as inactive or inconclusive. Potency is read from the fitted curve at half-maximal effect.

SMILES	Sfp PPTase inh	G9a inh	L3MBTL1 inh-1	JMJD2A Tudor inh	HP1b binding inh	BAZ2B inh	L3MBTL1 inh-2	AlphaScreen ctr2
Cc1scc(CN2CCN(c3ccccc3F)CC2)c1C	.	3%[59 µM]	.	19%	91%	29%	.	.
CC1(C)CC2(CC(c3ccc(F)cc3)c3ccc(O)cc3O2)NC(=S)N1 (stereo not drawn)	13%	?	.	?	10%	?	.	.
Cc1cc(Nc2cccc(C(=O)O)c2)n2ncnc2n1	9%	-25%	8%	-10%	38%	9%	.	.
Cc1ccc(S(=O)(=O)N2CCN(C(=O)/C=C/c3ccco3)CC2)cc1	?	45µM*	28µM*	79µM*	?	50µM*	27*	0%
Cc1cc(=O)oc2c(CN3CCC(C)CC3)c(O)c(Cl)cc12	-4%	-41%[59 µM]	32µM*	-28%	-6%	?	11*	15%
CC(C)Nc1ccc(Nc2ccnc3cc4ccccc4cc23)cc1	-19%	8.9µM*	14µM*	11µM*	25µM*	16µM*	21*	1%
O=C(Oc1c(Cl)cc(Cl)c2cccnc12)N1CCOCC1	25%	4%[12.7 µM]	.	-9%	11%	8%	.	.
Cc1ccc(/C=c2\sc3nc(-c4ccco4)nn3c2=O)o1	25µM*	18µM*	7.9µM*	-16%[11.4 µM]	22µM*	50µM*	17*	1%
Cc1oc2c(C)c3oc(=O)c(CCC(=O)N4CCCCC4)c(C)c3cc2c1C	.	-2%[59 µM]	.	-14%	31%	-3%	.	.
CCCCN(C(=O)c1cccc(-n2cccc2)c1)c1c(N)n(CCC)c(=O)[nH]c1=O	.	4%[0.501 µM]	14µM*	14µM*	79µM*	45µM*	9.5*	7%
Cn1c(SCC(=O)NC2CCCC2)nnc1-c1ccncc1	14%	.	7%	-10%	34%	-11%	.	.
COc1cc(C(=O)NNC(=O)CN2C(=O)NC(C)(c3ccc(C)cc3)C2=O)cc(OC)c1OC (stereo not drawn)	.	10%[12.7 µM]	-1%	-8%	38%	-4%	.	.
COC(=O)COc1ccc(C2Nc3c(Cl)ccc(C(=O)O)c3C3C=CCC32)cc1 (stereo not drawn)	10µM*	13µM*	20µM*	45µM*	?	50µM*	17*	4%
N#Cc1c(NC(=O)CSc2ncnc3sccc23)oc(-c2ccco2)c1-c1ccco1	?	?	13µM*	79µM*	?	45µM*	17*	-12%
COc1cnc(-c2ccccn2)[nH]c1=O	10µM*	34%	10µM*	40µM*	31%	1.3µM*	21*	13%
CC(=O)c1ccc(S(=O)(=O)Nc2c(C)nn(C)c2C)cc1	.	45µM*	28µM*	-14%	-2%	-9%	?	2%
CCn1c(=O)cc(OCC(=O)N2CCN(c3ccccc3OC)CC2)c2ccccc21	.	-32%[59 µM]	.	-12%	31%	-16%	.	.
COc1ccc(N2Cc3cccc(C(=O)N4CCN(C(=O)c5ccco5)CC4)c3C2=O)cc1	?	45µM*	28µM*	50µM*	?	50µM*	2.7*	-16%
O=C(Oc1c(CN2CCOCC2)cc(Cl)c2cccnc12)c1ccccc1Br	-5%	-7%	32µM*	40µM*	18%	20µM*	24*	2%
C=CCc1ccccc1OCC(O)CNC(C)C (stereo not drawn)	7%	?	3%	-17%	14%	-12%	.	.
O=[N+]([O-])c1cccc(N=NN(CCO)c2cccc([N+](=O)[O-])c2)c1	-2%	?	.	-23%	0%	-28%	.	.
O=C(Nc1nc(-c2ccco2)c(-c2ccco2)s1)c1ccc(F)cc1F	.	10µM*	8.9µM*	?	?	40µM*	5.3*	-10%
COc1ccc(OC)c(N2C(=O)[C@@H]3C(c4ccccc4Cl)=NO[C@@H]3C2=O)c1	5%	26%[2.33 µM]	3.5µM*	?	18µM*	32µM*	3*	-2%
C=CCNc1nc(NCc2ccccc2)c(C#N)c2c1CN(C)CC2	-8%	?	-23%	?	-19%	?	.	.
COc1ccc(Cl)cc1NC(=O)COC(=O)c1cc(NS(=O)(=O)c2cccs2)ccc1O	?	-9%[59 µM]	40µM*	-8%	31%	3%	?	6%
SMILES	Sfp PPTase inh	G9a inh	L3MBTL1 inh-1	JMJD2A Tudor inh	HP1b binding inh	BAZ2B inh	L3MBTL1 inh-2	AlphaScreen ctr2
CN1CCN(c2ncc3nc(-c4ccc(Cl)cc4)c(=O)n(Cc4cccs4)c3n2)CC1	-12%	8%[0.501 µM]	.	.	.	.	.	.
OC1(CC#CCN2CCCCC2)c2ccccc2-c2ccccc21	13%	24%	?	-12%	26%	-13%	.	.
Cc1cc2c(c(SCC(=O)NCc3ccccc3Cl)n1)C(=O)OC2	18%	?	.	-16%	30%	5%	.	.
CCCN[C@@H](C)C(=O)Nc1c(C)csc1C(=O)OC	8%	11%[21.5 µM]	.	.	.	.	.	.
O=C(CCN1C(=O)c2ccccc2S1(=O)=O)NCc1ccccc1Cl	.	-49%[2.33 µM]	-6%	-7%	31%	-3%	.	.
Cc1cc(C)c(NC(=O)c2cc3c(=O)n4ccccc4nc3n2C)c(C)c1	.	1%[59 µM]	.	-12%	32%	2%	.	.
OC(c1ccccn1)(c1ccccn1)c1ccccn1	?	-7%[59 µM]	16µM*	56µM*	37%	22µM*	21*	-5%
O=C1OC(c2cccs2)=N/C1=C/c1ccc(-c2cccc(C(=O)O)c2)o1	-61%	7.9µM*	0.56µM*	50µM*	?	25µM*	3.4*	-6%
Cc1nnc(NC(=O)C2CCN(S(=O)(=O)c3ccc(F)c(Cl)c3)CC2)o1	.	-40%	35µM*	3.5µM*	34%	32µM*	?	-6%
c1cc(CSc2nnc(-c3ccc4c(c3)OCO4)o2)ccn1	24%	22%[59 µM]	1%	11%[57.1 µM]	55%	3%	.	.
O=C(/C=C/c1ccco1)Nc1scc(-c2ccccc2)c1C(=O)O	-56%	50µM*	25µM*	-32%	?	-29%	2.7*	-29%
O=C(Nc1nc2ccc(F)cc2s1)C1CCN(S(=O)(=O)c2cc([N+](=O)[O-])ccc2Cl)CC1	?	22µM*	28µM*	?	-8%	?	6.7*	?
Cc1cccc(Nc2nn3c(=O)c4cc5c(cc4nc3s2)OCO5)c1	.	?	.	-24%	77%	-8%	.	.
O=C(O)c1cccc(-n2cccc2/C=N/O)c1	15%	?	10µM*	32µM*	?	45µM*	2.4*	11%
